The text below walks through data of ChEMBL document CHEMBL1201862, “PubChem BioAssay data set” (2004).

SMILES strings stand for the structures.

The assay deals with Huntingtin (Homo sapiens) (UniProt P42858). Nature of the assay: Quantitative High-Throughput Multiplex Assay to Identify Dual Action Probes in a Cell Model of Huntington: Summary. [Related pubchem assays (depositor defined):AID1471, AID1688, AID2669, AID2672, AID2673, AID2713]. The class given is functional.
Sequence of Huntingtin (Homo sapiens) (P42858 whole entry): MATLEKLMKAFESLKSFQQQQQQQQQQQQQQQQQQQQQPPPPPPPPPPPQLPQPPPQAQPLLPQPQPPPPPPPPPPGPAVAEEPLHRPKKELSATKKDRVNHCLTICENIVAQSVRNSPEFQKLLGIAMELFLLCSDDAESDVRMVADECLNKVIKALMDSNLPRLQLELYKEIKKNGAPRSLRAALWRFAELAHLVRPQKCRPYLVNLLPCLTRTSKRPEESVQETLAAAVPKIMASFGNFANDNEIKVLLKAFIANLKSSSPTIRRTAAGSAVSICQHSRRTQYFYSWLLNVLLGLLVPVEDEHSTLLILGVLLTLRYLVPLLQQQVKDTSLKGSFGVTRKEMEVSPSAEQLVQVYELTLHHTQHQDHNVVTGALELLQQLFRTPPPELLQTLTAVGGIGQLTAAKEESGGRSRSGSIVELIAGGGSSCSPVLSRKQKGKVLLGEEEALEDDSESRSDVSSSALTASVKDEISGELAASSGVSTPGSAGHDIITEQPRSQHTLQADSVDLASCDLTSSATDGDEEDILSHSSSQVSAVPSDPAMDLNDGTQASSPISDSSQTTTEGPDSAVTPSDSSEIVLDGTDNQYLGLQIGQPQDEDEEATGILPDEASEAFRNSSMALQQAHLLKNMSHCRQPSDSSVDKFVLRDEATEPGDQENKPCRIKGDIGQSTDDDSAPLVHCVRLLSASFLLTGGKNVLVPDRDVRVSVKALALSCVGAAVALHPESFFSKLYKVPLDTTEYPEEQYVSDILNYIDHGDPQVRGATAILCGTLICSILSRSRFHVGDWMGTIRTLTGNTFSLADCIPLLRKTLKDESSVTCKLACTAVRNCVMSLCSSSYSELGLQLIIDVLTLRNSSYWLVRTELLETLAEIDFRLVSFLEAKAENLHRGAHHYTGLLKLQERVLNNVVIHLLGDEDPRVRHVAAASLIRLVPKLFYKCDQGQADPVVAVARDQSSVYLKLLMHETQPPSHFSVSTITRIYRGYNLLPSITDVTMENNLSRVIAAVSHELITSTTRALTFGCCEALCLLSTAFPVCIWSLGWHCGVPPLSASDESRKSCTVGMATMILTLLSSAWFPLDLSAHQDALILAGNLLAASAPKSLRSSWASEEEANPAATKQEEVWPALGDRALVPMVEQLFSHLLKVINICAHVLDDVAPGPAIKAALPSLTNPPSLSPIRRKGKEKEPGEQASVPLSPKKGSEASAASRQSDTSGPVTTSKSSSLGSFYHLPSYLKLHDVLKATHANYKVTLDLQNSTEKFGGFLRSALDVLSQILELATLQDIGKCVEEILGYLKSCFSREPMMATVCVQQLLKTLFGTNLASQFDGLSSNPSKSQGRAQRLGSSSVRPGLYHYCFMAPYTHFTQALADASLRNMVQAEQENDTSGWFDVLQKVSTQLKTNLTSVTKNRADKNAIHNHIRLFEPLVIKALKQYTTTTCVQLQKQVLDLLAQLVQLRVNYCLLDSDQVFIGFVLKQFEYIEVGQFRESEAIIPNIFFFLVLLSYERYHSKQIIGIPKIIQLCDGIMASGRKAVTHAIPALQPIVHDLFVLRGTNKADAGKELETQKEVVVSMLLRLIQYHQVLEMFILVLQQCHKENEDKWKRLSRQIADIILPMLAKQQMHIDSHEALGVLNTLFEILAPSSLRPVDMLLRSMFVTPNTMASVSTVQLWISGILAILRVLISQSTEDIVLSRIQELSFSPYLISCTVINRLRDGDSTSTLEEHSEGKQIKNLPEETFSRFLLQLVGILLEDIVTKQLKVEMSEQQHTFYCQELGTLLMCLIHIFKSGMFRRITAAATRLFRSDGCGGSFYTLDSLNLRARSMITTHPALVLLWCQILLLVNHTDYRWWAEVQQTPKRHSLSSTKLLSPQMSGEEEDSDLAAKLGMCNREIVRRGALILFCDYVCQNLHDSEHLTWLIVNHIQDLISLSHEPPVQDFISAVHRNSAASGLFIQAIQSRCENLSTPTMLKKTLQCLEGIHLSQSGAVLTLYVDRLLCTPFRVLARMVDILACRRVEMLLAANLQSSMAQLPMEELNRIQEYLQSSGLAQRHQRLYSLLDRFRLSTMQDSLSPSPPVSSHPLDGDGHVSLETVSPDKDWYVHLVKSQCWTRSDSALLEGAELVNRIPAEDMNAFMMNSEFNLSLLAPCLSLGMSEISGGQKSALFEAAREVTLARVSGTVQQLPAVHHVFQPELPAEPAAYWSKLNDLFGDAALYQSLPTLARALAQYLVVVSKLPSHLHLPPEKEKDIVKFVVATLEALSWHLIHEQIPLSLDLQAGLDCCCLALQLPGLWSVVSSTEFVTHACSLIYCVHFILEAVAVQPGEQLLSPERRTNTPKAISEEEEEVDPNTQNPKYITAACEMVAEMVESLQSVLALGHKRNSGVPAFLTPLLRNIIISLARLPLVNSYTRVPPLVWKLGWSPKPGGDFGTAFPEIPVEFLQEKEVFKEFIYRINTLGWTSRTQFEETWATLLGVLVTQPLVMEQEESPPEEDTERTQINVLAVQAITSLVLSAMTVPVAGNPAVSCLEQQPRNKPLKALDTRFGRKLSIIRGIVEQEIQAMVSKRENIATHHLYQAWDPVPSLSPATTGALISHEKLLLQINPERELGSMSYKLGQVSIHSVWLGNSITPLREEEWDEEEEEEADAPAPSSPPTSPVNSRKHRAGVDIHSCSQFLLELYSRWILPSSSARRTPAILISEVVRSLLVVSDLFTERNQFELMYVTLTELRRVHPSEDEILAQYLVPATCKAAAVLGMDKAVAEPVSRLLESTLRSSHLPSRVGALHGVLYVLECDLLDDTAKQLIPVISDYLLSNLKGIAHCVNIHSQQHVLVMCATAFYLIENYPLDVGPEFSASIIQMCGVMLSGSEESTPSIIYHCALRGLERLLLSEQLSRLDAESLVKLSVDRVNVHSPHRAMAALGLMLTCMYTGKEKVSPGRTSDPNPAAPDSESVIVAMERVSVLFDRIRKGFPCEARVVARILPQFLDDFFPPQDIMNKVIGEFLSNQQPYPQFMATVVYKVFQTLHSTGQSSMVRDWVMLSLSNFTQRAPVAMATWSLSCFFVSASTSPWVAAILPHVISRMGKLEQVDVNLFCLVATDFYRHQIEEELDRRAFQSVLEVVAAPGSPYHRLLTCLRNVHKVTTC
As for `COc1cccc(-c2csc3ncnc(Sc4nnnn4C)c23)c1`, the Potency was 7.94 µM (active).
The result for `Cn1nnnc1Sc1ncnc2scc(-c3ccccc3)c12` reads 8.68 µM; that for `Cc1ccccc1-c1csc2ncnc(Sc3nnnn3C)c12`, 63.1 µM (active).
For the molecule `Cn1nnnc1Sc1ncnc2scc(-c3cccc(F)c3)c12`, the Potency is 7.94 µM (active).
With `Cc1cccc(-c2csc3ncnc(Sc4nnnn4C)c23)c1`, the Potency is 15.8 µM (active).
With `Cn1nnnc1Sc1ncnc2scc(-c3ccc(Cl)cc3)c12`, the Potency was 15.8 µM (active).
In the case of `Cc1ccc(-c2csc3ncnc(Sc4nnnn4C)c23)cc1`, the Potency is 15.8 µM (active).
On to `COc1ccccc1-c1csc2ncnc(Sc3nnnn3C)c12`, for which the Potency is 79.4 µM (active).
Next, `Cn1nnnc1Sc1ncnc2scc(-c3ccccc3C(F)(F)F)c12`: 25.1 µM (active); `Cn1nnnc1Sc1ncnc2scc(-c3ccccc3F)c12`: 12.6 µM (active).
As to `COc1ccc(-c2csc3ncnc(Sc4nnnn4C)c23)cc1`, the Potency was 12.6 µM (active).
